Screens from PubChem BioAssay.
Shown are actives, neighbours in structure and some others; about 4.5% of the full set was active somewhere.
DAX1 inh-1: DAX1 (NR0B1) inhibitors, primary screen, cell-based, HEK293, Gal4-DAX1, luciferase luminescence. HEK293 Gal4-DAX1 luciferase reporter. inhibition, % at 6.75 µM. hit rate 0.99% among 340,000;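 active = inhibition above the mean over all tested compounds plus 3 SD, cut at about 4.2% in these data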;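 also: 0% = DAX1-transfected cells with DMSO and 100% = empty-vector control cells with DMSO; inhibition shows as a rise in luminescence from relieved DAX1 repression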
Target sequence (P51843 207-470 limits assumed): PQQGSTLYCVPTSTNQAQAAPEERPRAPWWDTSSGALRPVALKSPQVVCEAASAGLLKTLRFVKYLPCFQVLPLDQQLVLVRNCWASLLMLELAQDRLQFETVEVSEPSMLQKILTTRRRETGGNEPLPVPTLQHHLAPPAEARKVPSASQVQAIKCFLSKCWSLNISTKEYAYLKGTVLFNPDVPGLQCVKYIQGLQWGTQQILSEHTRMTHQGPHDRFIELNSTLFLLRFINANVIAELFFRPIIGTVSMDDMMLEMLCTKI
hgDAF-12 ag: H. glycines DAF-12 receptor agonists, primary screen, cell-based, luminescence, HEK293, GAL4 fusion, UAS-luciferase; Nuclear hormone receptor DAF-12 (Heterodera glycines), GAL4 fusion; HEK293 GAL4-hgDAF12 UAS-luciferase reporter, agonist luminescence; normalized to butyrate control; activation, % at 6.8 µM; hit rate 1.8% among 370,000;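 active = activation above a cutoff set at the mean of all screened compounds plus 3 SD, cut at about 10% in these data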;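 also: 0% = DMSO wells and 100% = sodium butyrate wells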
FXN GAA850 act: FXN promoter activators, primary screen, cell-based, luciferase luminescence, HEK293 lucGAA850; HEK293 lucGAA850 FXN promoter luciferase reporter, 24 h; percent of 10 µM SAHA response; activation, % at 6 µM; hit rate 0.56% among 360,000; AID 540364, 2011;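 active = activation above the average of all compounds screened plus 3 SD, cutoff fixed separately per campaign, cut at about 7.5% in these data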;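 also: 0% = DMSO wells and 100% = 10 µM SAHA wells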
hcDAF-12 act: H. contortus DAF-12 nuclear receptor activators, primary screen, cell-based, luminescence, HEK293, lit1-tk-luc reporter. HEK293 hcDAF-12 lit1-tk-luc reporter; 0% DMSO, 100% Δ7-dafachronic acid. activation, % at 6.8 µM. hit rate 1.4% among 370,000. AID 652067, 2013;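 active = activation above the mean of all tested compounds plus 3 SD, cut at about 5.5% in these data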;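 also: 100% = response to 3 µM Δ7-dafachronic acid high control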
DAX1 inh-2: DAX1 (NR0B1) inhibitors on StAR promoter, primary screen, cell-based, luminescence, SF-1 (NR5A1), full-length DAX-1 | HEK293T StAR-luciferase reporter, SF-1/DAX-1 repression relief | inhibition, % at 6.8 µM | hit rate 1.1% among 370,000 | AID 652010, 2013;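 active = inhibition above the mean over all tested compounds plus 3 SD, cut at about 3.6% in these data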;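 also: 0% = DAX-1 cells with DMSO and 100% = cells lacking DAX-1 with DMSO; higher inhibition means more luminescence from relief of DAX-1 repression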
ssDAF-12 act: S. stercoralis DAF-12 nuclear receptor activators, primary screen, cell-based, luminescence, HEK293, GRIP1 co-expression, lit1-tk-luc; hit rate 1% among 370,000; activation, % at 6.8 µM; HEK293 ssDAF-12/GRIP1 lit1-tk-luc reporter; % of 3 µM dafachronic acid response; Nuclear hormone receptor DAF-12 (Strongyloides stercoralis);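 active = activation above the mean over all tested compounds plus 3 SD, cut at about 0.9% in these data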;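 also: 0% = DMSO-only wells and 100% = 3 µM delta7-dafachronic acid wells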
* hit, by the source's call; nt = no result shown.

SMILES	DAX1 inh-1	hgDAF-12 ag	FXN GAA850 act	hcDAF-12 act	DAX1 inh-2	ssDAF-12 act
CC1=NC(C)(C)Cc2cc(C)c(C)cc21	2	3	0	-2	1	-2
COc1ccc(/C=N/N=C2/SCC(=O)N2Cc2ccccc2)cc1	5.8*	13*	7	2	1	0
O=C1Nc2ccccc2/C1=N\N=C\c1ccc(O)c(O)c1	4.5*	0	2	3	0	-1
COc1cc(NC(=S)Nc2ncccc2C)cc(OC)c1OC	1	5	4	2	1	-2
Nc1c(C(=O)Nc2cccc(C(=O)O)c2)sc2nc3c(cc12)CCCC3	-4	11*	0	3	3	-1
CCOc1cc(CCNC(=O)c2cc3ccsc3n2C)ccc1OC	nt	0	nt	0	-1	-2
CS(=O)(=O)N1CCN(Cc2cc(=O)n3ccsc3n2)CC1	5.2*	-1	1	-1	0	-2
COc1ccccc1NS(=O)(=O)c1cccc(NC(=O)Nc2ccccc2)c1	-2	-1	1	-4	-1	-2
O=C(O)Cn1cc(/C=C/[N+](=O)[O-])c2ccccc21	-1	3	-1	4	1	0.9*
Cc1ccc2[nH]c(=O)c(C3C(C#N)=C(N)Oc4c3ccc3cccnc43)cc2c1 (stereo unspecified)	1	5	2	3	1	1.1*
CC(C)(C)C1CCC(=NNC(=S)Nc2cccnc2)CC1 (stereo unspecified)	1	0	-2	-1	1	3.8*
O=C(Nc1cc([N+](=O)[O-])c2[nH]c(=O)c3ccccc3c2c1)C(F)(F)F	1	-3	3	2	3.9*	0
COC(c1ccccc1)c1nnc(CCC(=O)N(C)C(C2CC2)C2CC2)o1 (stereo unspecified)	5.2*	7	2	1	0	-1
NS(=O)(=O)c1ccc(CCNC(=O)c2ccc(Cl)c(S(=O)(=O)NCc3ccco3)c2)cc1	0	-3	1	1	-1	1.3*
Cc1ccc(CNC[C@@]23CO[C@H](c4ccc(Cl)cc4)N2[C@@H](c2ccc(Cl)cc2)SC3)o1	nt	-1	nt	-3	0	-1
CC1(Cc2ccccc2OC(F)(F)F)C(=O)Nc2ccc(S(=O)(=O)NC3CCCCC3)cc21 (stereo unspecified)	nt	-1	6	0	-1	-2
Cc1ccc(Cl)c(OCC(=O)OCC(=O)c2ccc[nH]2)c1	0	1	-1	0	-1	-1
N#C/C(=C(/O)CCl)c1nc2ccccc2[nH]1	-1	-6	5	5	-2	1.0*
N#Cc1cc(-c2ccccc2)nc(N2CCNCC2)n1	1	1	3	-1	-1	-1
COc1ccc(C(=O)N=c2sccn2C)cc1	2	5	3	2	2	0
C/C(=N\NC(=O)c1cccc(O)c1)c1cccc(NC(=O)c2ccc(F)cc2)c1	2	6	2	0	4.3*	1
Cc1cc(NC(=O)c2ccc(NS(=O)(=O)c3ccccc3F)cc2)no1	nt	-1	nt	0	1	-1
O=C(CNC(=O)c1cccc(F)c1)N/N=C/c1cccnc1	0	-2	1	0	0	0
COc1ccccc1OCc1cc(C(=O)N(C)CCC2CCOCC2)no1	3	10	1	5	3.9*	1
C=CCn1c(NCc2ccccc2)nc2ccccc21	7.1*	1	2	2	0	-1
SMILES	DAX1 inh-1	hgDAF-12 ag	FXN GAA850 act	hcDAF-12 act	DAX1 inh-2	ssDAF-12 act
O=C(NCCC(=O)N1CCc2ccccc21)c1ccco1	1	6	0	5.8*	1	-1
CCn1ncc(C(=O)Nc2ccc(F)cc2)c1C	3	8	4	5	1	1.7*
FC(F)(F)c1cccc(-c2cc3nc(NCCOc4ccccc4)ccn3n2)c1	nt	12*	0	4	-1	-1
CCOC(=O)C1(Cc2cccc(OC)c2)CCCN(C(=O)CNC(C)=O)C1 (stereo unspecified)	2	13*	4	3	1	0
COc1ccccc1C(=O)NCC(=O)OCc1csc(-c2ccccc2)n1	0	9	1	5.7*	1	0
O=C(CSc1nncs1)Nc1ccc2c(c1)OCCO2	1	5	4	2	1	0
CSc1nnc2c3cc(F)ccc3n(C)c2n1	0	6	2	6	0	1.0*
Cc1nc([N+](=O)[O-])cn1CC(Cl)Cn1cc([N+](=O)[O-])nc1C	nt	0	nt	1	-1	-1
CC(NCc1ccco1)C(=O)N1CCCC1 (stereo unspecified)	nt	0	nt	0	0	-1
Cc1ccnc(Nc2nc(-c3ccc(F)cc3)cs2)c1	0	12*	4	6.4*	1	-1
CS(=O)(=O)c1ccc(C(=O)OCC(=O)NCc2cccs2)cc1[N+](=O)[O-]	0	-3	8.8*	0	-1	-1
O=C(Nc1ccc(NC(=O)C2CC2)cn1)c1ccccc1Cl	-1	4	0	-2	1	0
Cc1cccnc1Nc1nc(-c2ccc(O)cc2)cs1	2	9	5	0	2	-1
O=S1(=O)c2ccc(Br)cc2OC[C@H](Cc2ccccc2)N1Cc1cn(Cc2ccc(Br)cc2)nn1	nt	1	nt	1	-1	-2
CC(NCc1ccco1)C(=O)N1CCN(Cc2ccccc2F)CC1 (stereo unspecified)	nt	1	nt	1	1	0
O=C(N/N=C/c1ccc([N+](=O)[O-])o1)c1cc2ccccc2o1	-5	-12	-2	-5	-5	-3
CCc1cccc2c(C(=O)C(F)(F)F)cn(CC(=O)N3CCOCC3)c12	-2	1	2	-1	0	-1
CSc1nc(N)n2nc(C)cc2n1	nt	-2	nt	0	0	-1
Cc1ccc(NC(=O)c2cc(N3C(=O)C=CC3=O)ccc2Cl)cc1C	-1	11*	4	1	0	0
O=C(N/N=C/c1cccs1)c1ccc2ccccc2c1	1	9	-5	1	2	-1
COc1ccc(/C=N/NC(=O)c2ccccc2O)cc1CN1CCOCC1	-1	6	1	6.0*	0	0
